Molecules are shown by their SMILES. Screen size: about 220,000 compounds; about 2,000 (0.91%) were called active. Another 2% or so got no clear call; they are omitted. These entries were drawn from the full list. Measured potencies and affinities stand elsewhere. A number with no mark means an inactive call. Rule as the data show it: inconclusive = inhibition above about 80% without an active follow-up result; inactive = below that; test concentration not stated here.

The assay can be described thus: M. tuberculosis H37Rv growth inhibitors, H37Rv strain (AID 1626).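 Also: bacteria incubated seven days before Alamar blue readout; 0% = bacteria only wells and 100% = bacteria with antibiotic wells.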 The note with it: stronger effect = higher value, concentration not given here.
On to `O=S(=O)(Nc1ccccc1)c1ccc(-c2csnn2)cc1`, for which the inhibition was 8.85%.
As for `CCN(CC)C(=O)CN(c1cc(Cl)ccc1OC)S(=O)(=O)c1ccc(C)c([N+](=O)[O-])c1`, the inhibition is 4.94%.
As for `O=C(COc1ccc(Cl)cc1)NCc1nnc2c3ccccc3c(-c3ccccc3)nn12`, the inhibition is 32.3%.
With `O=C(NCc1nnc2c3ccccc3c(-c3ccccc3)nn12)c1ccccc1Cl`, the inhibition is 17.6%.
The figure for `CCn1nc(C(=O)NCCc2ccc(S(N)(=O)=O)cc2)c2ccccc2c1=O` is -2.56%; for `COc1ccc(C(CCN2CCN(c3ccccc3)CC2)c2c(OC)cc(OC)c3c(-c4ccccc4)cc(=O)oc23)cc1` (stereo not given) it is 6.72%; for `COc1cc(OC)c2c(-c3ccccc3)cc(=O)oc2c1C(CCN1CCN(c2ccccc2)CC1)c1ccc(N(C)C)cc1` (stereo not given) it is 13.6%.
Regarding `COc1ccc(C(CCN2CCCC2)c2c(OC)cc(OC)c3c(-c4ccccc4)cc(=O)oc23)cc1` (stereo not given), the inhibition was 64.5%.
The figure for `COc1cc(C(CCN2CCCCC2)c2c(OC)cc(OC)c3c(-c4ccccc4)cc(=O)oc23)cc(OC)c1OC` (stereo not given) is 10.2%.
Turning to `CC(C)CCn1nnnc1C(C(C)C)N1CCC(C(N)=O)CC1` (stereo not given), the inhibition was -6.25%.
`CC(/C=C/c1ccco1)=N\NC(=O)c1cc(C)[nH]n1`: the inhibition was -12%.
On to `O=C(Nc1ccccc1O)c1cc(S(=O)(=O)N2CCOCC2)ccc1Cl`, for which the inhibition was 6.89%.
Under `NNc1nc(-c2ccccc2)cs1` stands 4.39%; under `Cc1ccc(/C=C\c2nccc3c2[nH]c2ccccc23)cc1`, 42.1%.
As for `Fc1ccc(/C=C\c2nccc3c2[nH]c2ccccc23)cc1`, the inhibition is 8.94%.
Take `Cc1ccc(/C=N/NC(=O)Cn2nnc(N)n2)cc1`: the inhibition is -5.78%.
As for `CCC(C)[C@H](NC(=O)NCCC1=CCCCC1)C(=O)OC` (stereo not given in full), the inhibition is -7.06%.
As to `O=C(CSc1ncccn1)N/N=C/c1ccc(OC2CSC2)cc1`, the inhibition was 0.1%.
Turning to `CCc1ccc(-c2nn(-c3cc(Cl)ccc3[N+](=O)[O-])c(=O)c3ccccc23)cc1`, the inhibition was 3.9%.
Turning to `CC(C)=C1SC(N2CCOCC2)=NC1=O`, the inhibition is -2.58%.
In the case of `Cc1c(C(=O)O)cccc1N1C(=O)Nc2ccccc2N1O`, the inhibition was 5.34%.
`Clc1ccc(-c2nnc(CSc3nnc(-c4cccs4)o3)o2)cc1`: the inhibition was 12.5%.
Take `c1ccc(-c2nc(CSc3nnc(-c4cccs4)o3)cs2)cc1`: the inhibition is 2.37%.
For `Cc1ccc(Nc2nc(CSc3n[nH]c(N)n3)cs2)cc1`, the inhibition was 9.31%.
Regarding `c1ccc(-c2nnc(CSc3nnc(-c4cccs4)o3)o2)cc1`, the inhibition was 39.4%.
Turning to `O=C(Nc1nc(-c2cccc3ccccc23)cs1)c1ccc2c(c1)S(=O)(=O)c1ccccc1C2=O`, the inhibition is 4.24%.
The figure for `Cc1cccc(NC(=S)N(Cc2cccs2)Cc2cc3cc(C)ccc3[nH]c2=O)c1` is 8.62%; for `CC(=O)O/C(=C\c1cn(C(C)=O)c2ccccc12)C(=O)O` it is 7.86%; for `COc1cc(OC)cc(-c2nnc(SCC(=O)N3CCCC3)o2)c1` it is 14.8%.
As to `O=C(CSc1nnc(COc2ccccc2)o1)N1CCN(c2ccccc2)CC1`, the inhibition was 7.79%.
Under `CCOC(=O)CSc1nnc(-c2cccnc2)o1` stands -8.92%.
For `COc1cc(-c2nnc(SCC(=O)c3ccccc3)o2)cc(OC)c1OC`, the inhibition was -0.24%.
On to `CCCCN(CCCC)C(=O)CSc1nnc(-c2cc(OC)c(OC)c(OC)c2)o1`, for which the inhibition was 5.31%.
Consider `CCOC(=O)N1CCN(C(=O)CSc2nnc(Cc3ccccc3)o2)CC1`, for which the inhibition is 3.59%.
For `CCOC(=O)CSc1nnc(-c2ccccc2)o1`, the inhibition is 27.1%.
For `COc1cc(OC)cc(-c2nnc(SCC(=O)N3CCCCC3)o2)c1`, the inhibition was 13.8%.
Take `Cc1ccc(C)n1-c1c(C(=O)NN)cnn1-c1ccccc1`: the inhibition is -0.22%.
Regarding `C=CCn1c(-c2cccnc2)n[nH]c1=S`, the inhibition was 4.66%.
Under `O=C1CCC/C(=N\NC(=O)COc2ccc(Cl)cc2)C1` stands -2.69%.
In the case of `O=C(Cn1cnc2ccccc2c1=O)Nc1ccccc1N1CCOCC1`, the inhibition is 2.06%.
Take `CN1CCN(c2ccccc2NC(=O)c2cc(Br)ccc2Cl)CC1`: the inhibition was 12.3%.
Under `COC(=O)C(Cc1ccccc1)NC(=S)NC(=O)c1ccccc1` (stereo not given) stands 3.22%.
For `COc1cc(-c2nnc(SCC(=O)N3CCCC3)o2)cc(OC)c1OC`, the inhibition was -3.99%.
The figure for `CCOC(=O)c1c(C)[nH]c(C)c1C(=O)CSc1nnc(-c2cc(OC)c(OC)c(OC)c2)o1` is -2.95%; for `COc1ccc(N2CCC(CNC(=O)Nc3cccc(OC)c3)C2)cc1` (stereo not given) it is 8.56%; for `COc1ccc(NC(=S)N2C3CCC2CC(NC(=O)NC24CC5CC(CC(C5)C2)C4)C3)c(OC)c1` (stereo not given) it is 40.3%.
The figure for `CCOCC(=O)Nc1ccc([N+](=O)[O-])cc1C` is 4.52%; for `COc1ccc(CC2(CO)CCN(Cc3cc4ccccc4o3)CC2)cc1` it is 5.84%.
`CC(Sc1ccccc1)C(=O)NN=C1CCCC1` (stereo not given): the inhibition is -0.55%.
Under `CC1CCc2nc(NC(=O)CN3CCN(c4ccc(F)cc4)CC3)sc2C1` (stereo not given) stands 18.4%.
`CC1CCc2nc(NC(=O)CN3CCOCC3)sc2C1` (stereo not given): the inhibition was 23.3%.
On to `COc1ccc(N2CCN(CC(=O)Nc3nnc(-c4ccccc4)s3)CC2)cc1`, for which the inhibition is 73.3%.
For `CC1CCc2nc(NC(=O)CN3CCN(Cc4ccc5c(c4)OCO5)CC3)sc2C1` (stereo not given), the inhibition is 64.4%.
Turning to `O=C(O)c1ccccc1NC(=S)NC(=O)c1sc2ccccc2c1Cl`, the inhibition was -3.63%.
`CCOC(=O)C(C)Sc1nc(=O)n2ccccc2n1` (stereo not given): the inhibition was -0.38%.
The figure for `Clc1cccc(Cl)c1CSc1nnc(CN2CCOCC2)n1-c1ccccc1` is -7.41%; for `O=C(O)CCC(=O)Nc1ccc(Br)cc1C(=O)c1ccc(Cl)cc1` it is -5.88%; for `COc1ccccc1COCC(O)CN(Cc1ccco1)Cc1ccccc1O` (stereo not given) it is 11.4%.
Consider `COc1ccc(/C=C/C(=O)C(C)(C)C)cc1OC`, for which the inhibition was 7.04%.
Under `COc1ccc(/C=C/C(=O)O)cc1OC` stands -4.92%.
